# Measured values: the supplement of paper PMC10646978
# ± gives the standard deviation.
# Assays:
# Details in all cases: modulator concentration 10 µM
# [1] = test system: RAW-Dual (murine macrophage reporter line); assay: NF-kB reporter (SEAP) activity fold change vs agonist alone; higher = enhanced NF-kB activity
# Outline: (§1)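 In 384-well plates holding 50 000 RAW-Dual murine macrophage reporter cells per well, compound at 10 μM final was pre-incubated for 1 hour at 37 °C, after which a PRR agonist was added overnight. Supernatant SEAP read with QUANTI-Blue at 620 nm absorbance reported NF-κB, and Lucia luciferase read with QUANTI-Luc luminescence reported IRF. Fold change values come from dividing each reporter signal by the mean of agonist-only control wells on the same plate, averaged over replicate plates with propagated errors.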
# [2] = test system: RAW-Dual (murine macrophage reporter line); assay: IRF reporter (Lucia luciferase) activity fold change vs agonist alone; higher = enhanced IRF activity
# Outline: as §1
# [3] = test system: RAW-Dual (murine macrophage reporter line); assay: viability score (confluency relative to resting cells, overnight) (fraction); higher = more viable, active = viable (0.7 or more)
# Outline: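 Two confluency masks, generated with IncuCyte software over all imaged wells, were applied to IncuCyte images of RAW-Dual macrophages. The cells, in 384-well plates, had been exposed overnight to 10 μM final compound. The viability score is confluency as a fraction of resting cells, and a compound met the cutoff only with both masks above 70% of resting cells.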
# [4] = agonist: CpG ODN 1826 0.5 ug/mL
Structure (SMILES),"NF-kB reporter [1, 4]",NF-kB reporter ([1]; agonist: LPS 0.1 ug/mL),NF-kB reporter ([1]; agonist: MPLA […]),IRF reporter ([2]; agonist: 3'3'-cGAMP 10 ug/mL),IRF reporter ([2]; agonist: LPS 0.1 ug/mL),IRF reporter ([2]; agonist: MPLA […]),viability score [3]
COCCN1C(=O)CN(C2CCN(Cc3cc(OC)cc(OC)c3)CC2)C1=O,0.918 ± 0.047,1.14 ± 0.11,0.881 ± 0.04,0.979 ± 0.051,1.09 ± 0.12,1.13 ± 0.13,1.01 (active)
Cl.OC(CCCN1CCCCC1)(c1ccccc1)c1ccccc1,0.856 ± 0.037,0.895 ± 0.088,0.982 ± 0.061,1.63 ± 0.092,1.1 ± 0.3,1.08 ± 0.47,0.998 (active)
O=C(NCC1(O)CCOc2ccccc21)c1ccccc1C(F)(F)F (stereo not given),1.85 ± 0.095,1.31 ± 0.24,1.95 ± 0.67,0.687 ± 0.44,0.669 ± 0.34,0.721 ± 0.084,0.574 (inactive)
CCC(=O)c1ccc(N2CCCCCC2)c(F)c1,0.864 ± 0.067,0.96 ± 0.074,1.14 ± 0.16,1 ± 0.048,1.61 ± 0.1,2.1 ± 0.18,0.982 (active)
CCOCCn1c(N2CCCN(C)CC2)nc2ccccc21 [Prestw-1274],0.77 ± 0.17,1.24 ± 0.17,1.03 ± 0.08,1.01 ± 0.027,1.19 ± 0.21,1.44 ± 0.15,0.996 (active)
CCC(=O)Nc1ccc(S(=O)(=O)NCC2CCN(Cc3ccccc3)CC2)c(C)c1,0.787 ± 0.038,0.961 ± 0.076,1.08 ± 0.058,1.14 ± 0.053,1.37 ± 0.23,1.49 ± 0.43,0.967 (active)
CC1=CCCC(=O)C2CC(C)(C)C2CC1 (stereo not given),0.95 ± 0.13,0.857 ± 0.11,0.89 ± 0.083,0.876 ± 0.031,1.05 ± 0.15,1.05 ± 0.3,1.05 (active)
O=C1CCCc2nn(-c3ccccc3)nc21,1.02 ± 0.086,1.05 ± 0.14,1.09 ± 0.12,1 ± 0.049,1.17 ± 0.14,1.21 ± 0.19,1.03 (active)
CCOc1cc(CC(=O)N[C@@H](CC(C)C)c2ccccc2N2CCCCC2)ccc1C(=O)O,1.24 ± 0.23,1.11 ± 0.23,0.956 ± 0.055,0.897 ± 0.039,1.22 ± 0.32,1.26 ± 0.18,0.683 (inactive)
N=C1NC(=O)C(=Cc2ccc(-c3ccc(F)cc3)o2)S1,0.507 ± 0.047,0.632 ± 0.042,0.964 ± 0.043,1.02 ± 0.17,0.989 ± 0.15,0.798 ± 0.13,1 (active)
O=C(CCCN1CC=C(n2c(=O)[nH]c3ccccc32)CC1)c1ccc(F)cc1,0.788 ± 0.06,0.828 ± 0.078,0.71 ± 0.069,0.975 ± 0.052,0.932 ± 0.15,1.21 ± 0.2,0.276 (inactive)
COCCCC/C(=N\OCCN)c1ccc(C(F)(F)F)cc1.O=C(O)/C=C\C(=O)O,0.903 ± 0.072,0.902 ± 0.042,1.23 ± 0.15,0.829 ± 0.04,1.42 ± 0.083,1.67 ± 0.14,0.985 (active)
O=C(O)c1cc(NC(=O)c2ccc(Cl)c([N+](=O)[O-])c2)cc(C(=O)O)c1,1.08 ± 0.11,0.973 ± 0.064,1.02 ± 0.045,1.03 ± 0.19,1.04 ± 0.088,1.08 ± 0.17,1 (active)
COc1cc(Nc2ncc3c(n2)-c2ccc(Cl)cc2C(c2c(F)cccc2OC)=NC3)ccc1C(=O)O,0.416 ± 0.036,0.72 ± 0.038,0.775 ± 0.081,0.974 ± 0.045,1.06 ± 0.062,1.06 ± 0.15,0.92 (active)
CC(=Cc1ccccc1)CN1CC(C)OC(C)C1 (stereo not given),0.788 ± 0.063,0.788 ± 0.05,1.04 ± 0.12,0.933 ± 0.044,1.28 ± 0.074,1.47 ± 0.17,0.956 (active)
